Data on 14 molecules can be found in PubChem BioAssay (NCI).

Each structure is given as a SMILES string. This is part of a sample that, as a whole, favours compounds with a hit. Of some 83,000 tested, about 20% had one in any assay.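 Plates (96-well) were seeded with cells, treated with compound at one concentration, and incubated for 48 hours before percent growth was determined.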 Active and inactive are the calls of the source. How the source made its calls: active means growth percent below 10; inactive means the rest.

This assay concerns HS 578T breast. Description: NCI-60 one-dose screen, 48 h (100 = growth as untreated, 0 = no growth, -100 = all killed). The settings on record: 10 µM unless noted.
`Cc1ccc(S(=O)(=O)OCC(=O)Nc2ccc(C(=O)O)c(O)c2)cc1`: the growth was 118% (inactive).

Turning to `O=S(=O)(c1ccccc1)n1ccc(-c2ccc3c(c2)CCO3)n1`, the growth was 102% (inactive).

Regarding `Clc1ccc(-c2nc(-c3ccco3)cn3ccnc23)cc1`, the growth was 74% (inactive).

Turning to `O=P([O-])(O)OP(=O)([O-])O.[NH-][C@H]1CCCC[C@@H]1[NH-].[OH-].[OH-].[Pt+4]`, the growth was 109% (inactive).

For `O=C(CC(O)c1ccncc1)c1ccccc1` (centres undefined), the growth was -21.8% (active).

With `O=c1oc2c([nH]c3ccc4ccccc4c32)c2ccccc12`, the growth was 104% (inactive).

`Nc1c(C(=O)Nc2ccccc2)sc2nc3c(cc12)CCC3`: the growth was 92.8% (inactive).

Turning to `COc1ccc(C2CC(c3cccs3)=NN2c2ccc(S(=O)(=O)NC(=O)NCc3cccc(OC)c3)cc2)cc1` (centres undefined), the growth was 97.5% (inactive).

Turning to `Cc1ccc(S(=O)(=O)OC2COCOC2C(OS(=O)(=O)c2ccc(C)cc2)C2OCOCC2OS(=O)(=O)c2ccc(C)cc2)cc1` (centres undefined), the growth is 107% (inactive).

For the molecule `CC(=O)Nc1ccc(S(=O)(=O)N2C(=O)CCC2C(=O)Nc2ccc(Br)cc2)cc1` (centres undefined), the growth was 56.6% (inactive).

As to `CS(=O)(=O)N(c1cc(-c2ccc3ncnc(Nc4cccc(Cl)c4)c3c2)cnc1Cl)S(C)(=O)=O`, the growth was -3.12% (active).

For the molecule `O=S(=O)(NCCNc1cc(-c2cn(-c3ccccc3)nc2-c2ccccc2)ccn1)c1cccc2ccccc12`, the growth was 56.3% (inactive).

Turning to `CC/C=C\C[C@H](O)C/C=C1/C(=O)C(Cl)=C[C@@H]1C/C=C\CCCC(=O)O`, the growth is 75.9% (inactive).

Consider `CC[C@H](C)[C@@H]1NC(=O)[C@H]([C@@H](C)O)NC(=O)C(Cc2ccccc2)NC(=O)[C@@H]2CCCN2C(=O)C(C(C)C)NC(=O)C(Cc2ccccc2)NC(=O)CNC(=O)[C@@H]2CCCN2C1=O` (some centres undefined), for which the growth was 59.2% (inactive).
